From PubChem BioAssay AID1159580 (chemical genetic matrix, 2015)
Among all 5,500 compounds or so, about 2,000 (36%) were called active. Inconclusive results (about 18%) are left out. Cut-off read from the data, not from the text of the source: active = normalized growth mostly below about 0.91 (no sharp cut-off); inconclusive = no clear call, values can overlap the other calls; inactive = mostly above about 0.92. The list shows a part of the results.

Assay: chemical genetic growth profiling, strain panel (AID 1159580);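 note: tested at 20 µM; growth read once vehicle control cultures reached saturation at 30 °C; 1 = growth at the plate median or of vehicle wells; lower values mean less growth of the strain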
Conditions: growth OD

Measured: normalized growth

C=CC1=C(C(=O)O)N2C(=O)[C@@H](NC(=O)/C(=N/O)c3csc(N)n3)[C@H]2SC1
inactive: S. cerevisiae deletion strains, locus YJR066W, strain TOR1, stronger effect = lower value 0.95 | S. cerevisiae deletion strains, locus YJR075W, strain HOC1, stronger effect = lower value 1.01 | S. cerevisiae deletion strains, locus YKL009W, strain mrt4, stronger effect = lower value 0.995 | S. cerevisiae deletion strains, locus YKL068W, stronger effect = lower value 1 | S. cerevisiae deletion strains, locus YKL085W, strain MDH1 (second series), stronger effect = lower value 0.989 | S. cerevisiae deletion strains, locus YKL085W, strain MDH1, stronger effect = lower value 0.989 | S. cerevisiae deletion strains, locus YKL160W, strain elf1, stronger effect = lower value 1.02 | S. cerevisiae deletion strains, locus YKL190W, strain CNB1, stronger effect = lower value 1.02 | S. cerevisiae deletion strains, locus YKR001C, strain vps1, stronger effect = lower value 0.979 | S. cerevisiae deletion strains, locus YKR026C, strain gcn3, stronger effect = lower value 1.03 | S. cerevisiae deletion strains, locus YKR091W, strain srl3, stronger effect = lower value 1.02 | S. cerevisiae deletion strains, locus YLL001W, strain dnm1, stronger effect = lower value 1.02 | S. cerevisiae deletion strains, locus YLL026W, stronger effect = lower value 1.03 | S. cerevisiae deletion strains, locus YLL041C, strain sdh2, stronger effect = lower value 1.02 | S. cerevisiae deletion strains, locus YLR027C, strain aat2, stronger effect = lower value 1.02 | S. cerevisiae deletion strains, locus YLR039C, strain RIC1, stronger effect = lower value 1.04 | S. cerevisiae deletion strains, locus YLR058C, strain SHM2, stronger effect = lower value 0.996 | S. cerevisiae deletion strains, locus YLR102C, strain apc9, stronger effect = lower value 0.997 | S. cerevisiae deletion strains, locus YLR113W, strain HOG1, stronger effect = lower value 1.02 | S. cerevisiae deletion strains, locus YLR221C, strain rsa3, stronger effect = lower value 1.04 | S. cerevisiae deletion strains, locus YLR258W, strain gsy2, stronger effect = lower value 1.02 | S. cerevisiae deletion strains, locus YLR262C, strain YPT6 (second series), stronger effect = lower value 1.04 | S. cerevisiae deletion strains, locus YLR262C, strain YPT6, stronger effect = lower value 1.02 | S. cerevisiae deletion strains, locus YLR268W, strain sec22, stronger effect = lower value 1 | S. cerevisiae deletion strains, locus YLR320W, strain mms22, stronger effect = lower value 1.02 | S. cerevisiae deletion strains, locus YLR330W, strain CHS5, stronger effect = lower value 0.992 | S. cerevisiae deletion strains, locus YLR342W, strain FKS1 (second series), stronger effect = lower value 1.02 | S. cerevisiae deletion strains, locus YLR342W, strain FKS1, stronger effect = lower value 1.03 | S. cerevisiae deletion strains, locus YLR357W, strain rsc2, stronger effect = lower value 1.02 | S. cerevisiae deletion strains, locus YLR370C, strain arc18, stronger effect = lower value 1.02 | S. cerevisiae deletion strains, locus YLR371W, strain rom2, stronger effect = lower value 0.994 | S. cerevisiae deletion strains, locus YLR384C, strain iki3, stronger effect = lower value 1.02 | S. cerevisiae deletion strains, locus YLR418C, strain cdc73, stronger effect = lower value 0.998 | S. cerevisiae deletion strains, locus YML016C, strain PPZ1, stronger effect = lower value 0.987 | S. cerevisiae deletion strains, locus YML032C, strain rad52, stronger effect = lower value 1 | S. cerevisiae deletion strains, locus YML120C, strain ndi1, stronger effect = lower value 1.02 | S. cerevisiae deletion strains, locus YML124C, strain tub3, stronger effect = lower value 0.993 | S. cerevisiae deletion strains, locus YMR058W, strain fet3, stronger effect = lower value 1.01 | S. cerevisiae deletion strains, locus YMR078C, strain ctf18, stronger effect = lower value 0.989 | S. cerevisiae deletion strains, locus YMR125W, strain sto1, stronger effect = lower value 1.03 | S. cerevisiae deletion strains, locus YMR129W, stronger effect = lower value 1.01 | S. cerevisiae deletion strains, locus YMR205C, strain PFK2, stronger effect = lower value 1.03 | S. cerevisiae deletion strains, locus YMR223W, strain ubp8, stronger effect = lower value 0.994 | S. cerevisiae deletion strains, locus YMR231W, strain pep5, stronger effect = lower value 1.02 | S. cerevisiae deletion strains, locus YMR263W, strain SAP30, stronger effect = lower value 1.04 | S. cerevisiae deletion strains, locus YMR307W, strain GAS1, stronger effect = lower value 1.05 | S. cerevisiae deletion strains, locus YNL067W, strain RPL9B, stronger effect = lower value 1.08 | S. cerevisiae deletion strains, locus YNL071W, strain lat1, stronger effect = lower value 1.02 | S. cerevisiae deletion strains, locus YNL128W, strain TEP1, stronger effect = lower value 1.02 | S. cerevisiae deletion strains, locus YNL153C, strain GIM3, stronger effect = lower value 1 | S. cerevisiae deletion strains, locus YNL183C, strain NPR1, stronger effect = lower value 0.956 | S. cerevisiae deletion strains, locus YNL209W, strain ssb2, stronger effect = lower value 1.01 | S. cerevisiae deletion strains, locus YNL233W, strain BNI4, stronger effect = lower value 1 | S. cerevisiae deletion strains, locus YNL248C, strain rpa49, stronger effect = lower value 1.04 | S. cerevisiae deletion strains, locus YNL250W, strain rad50, stronger effect = lower value 0.99 | S. cerevisiae deletion strains, locus YNL271C, strain bni1, stronger effect = lower value 0.99 | S. cerevisiae deletion strains, locus YNL298W, strain CLA4, stronger effect = lower value 0.982 | S. cerevisiae deletion strains, locus YNL307C, strain MCK1, stronger effect = lower value 1.01 | S. cerevisiae deletion strains, locus YNL322C, strain KRE1 (second series), stronger effect = lower value 1.04 | S. cerevisiae deletion strains, locus YNL322C, strain KRE1, stronger effect = lower value 1 | S. cerevisiae deletion strains, locus YNR049C, strain mso1, stronger effect = lower value 1.02 | S. cerevisiae deletion strains, locus YNR052C, strain pop2, stronger effect = lower value 1 | S. cerevisiae deletion strains, locus YOL006C, strain TOP1, stronger effect = lower value 0.995 | S. cerevisiae deletion strains, locus YOL012C, strain htz1 1.75 | S. cerevisiae deletion strains, locus YOR001W, strain rrp6, stronger effect = lower value 1.03 | S. cerevisiae deletion strains, locus YOR061W, strain CKA2, stronger effect = lower value 0.994 | S. cerevisiae deletion strains, locus YOR069W, strain VPS5, stronger effect = lower value 0.998 | S. cerevisiae deletion strains, locus YOR070C, strain gyp1, stronger effect = lower value 1.01 | S. cerevisiae deletion strains, locus YOR080W, strain dia2, stronger effect = lower value 1.04 | S. cerevisiae deletion strains, locus YOR083W, strain WHI5, stronger effect = lower value 1.02 | S. cerevisiae deletion strains, locus YOR106W, strain vam3, stronger effect = lower value 1.03 | S. cerevisiae deletion strains, locus YOR136W, strain idh2, stronger effect = lower value 0.988 | S. cerevisiae deletion strains, locus YOR144C, strain elg1, stronger effect = lower value 0.979 | S. cerevisiae deletion strains, locus YOR184W, strain ser1, stronger effect = lower value 0.993 | S. cerevisiae deletion strains, locus YOR231W, strain MKK1, stronger effect = lower value 0.978 | S. cerevisiae deletion strains, locus YOR265W, strain rbl2, stronger effect = lower value 1.02 | S. cerevisiae deletion strains, locus YOR270C, strain vph1, stronger effect = lower value 1.03 | S. cerevisiae deletion strains, locus YOR290C, strain snf2, stronger effect = lower value 1.01 | S. cerevisiae deletion strains, locus YOR316C, strain cot1, stronger effect = lower value 0.994 | S. cerevisiae deletion strains, locus YPL051W, strain arl3, stronger effect = lower value 1.03 | S. cerevisiae deletion strains, locus YPL055C, strain LGE1, stronger effect = lower value 1.03 | S. cerevisiae deletion strains, locus YPL078C, strain atp4, stronger effect = lower value 1.02 | S. cerevisiae deletion strains, locus YPL106C, strain sse1, stronger effect = lower value 1.04 | S. cerevisiae deletion strains, locus YPL240C, strain hsp82, stronger effect = lower value 1.03 | S. cerevisiae deletion strains, locus YPL241C, strain CIN2, stronger effect = lower value 1.01 | S. cerevisiae deletion strains, locus YPL256C, strain CLN2, stronger effect = lower value 0.957 | S. cerevisiae deletion strains, locus YPR141C, strain kar3, stronger effect = lower value 0.984 | S. cerevisiae deletion strains, locus YPR163C, strain tif3, stronger effect = lower value 0.991 | S. cerevisiae deletion strains, locus YPR167C, strain met16, stronger effect = lower value 0.994 | S. cerevisiae deletion strains, strain wtn01, stronger effect = lower value 0.993 | S. cerevisiae strains, strain wild type, stronger effect = lower value 1.03
